# From PubChem BioAssay (Tox21)
# Unmarked numbers belong to inactive results. Records with an inconclusive call do not appear. Entries that show only a call come without a potency. Activity calls are given as the source filed them. Unless noted, calls follow the shape of the dose curve; as a rule, active = well fitted curve in the direction sought with a large enough effect in the repeat runs; inconclusive = weak or mixed curves; inactive = no such curve, though single readings can be large; an effect the other way counts as inactive or inconclusive.
# Key:
# [1] = qHTS assay to identify small molecule agonists of the estrogen receptor alpha (ER-alpha) signaling pathway in the presence of an antagonist - cell viability counter screen (AID 1259386);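 also: cells exposed to compounds for 22 h at 37 °C before the viability read; nearly all actives have a fitted effect of over 30% in size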; also: potency is read from the fitted curve at half-maximal effect
# In short: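 Read-out: CellTiter-Fluor fluorescence after 1hr reagent incubation, measured in the same wells as the luciferase readout. VM7Luc4E2 cells were exposed to 15 compound concentrations with 10.0nM ICI-182,780 for 22hr at 37C.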
# [2] = biological target: Progesterone receptor (Homo sapiens) (UniProt P06401); test: qHTS assay to identify small molecule agonists of the progesterone receptor (PR) signaling pathway (AID 1346784; calls by dose curve; also: nearly all actives have a fitted effect of over 30% in size)
# In short: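 Fluorescence from LiveBLAzer B/G FRET substrate cleavage (2 hr, RT) reported PR activation in PR-UAS-bla HEK 293T cells treated 16 hr at 37C/5% CO2 with compounds; medium contained 2% charcoal-stripped FBS.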
# [3] = biological target: Progesterone receptor (Homo sapiens) (UniProt P06401); test: qHTS assay to identify small molecule antagonists of the progesterone receptor (PR) signaling pathway (AID 1346795; active = well fitted inhibition curve with a large enough effect in the signal ratio in the repeat runs, not every such curve was filed as active; the % refers to the signal ratio)
# In short: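 Fluorescence intensity measured 2 hr after adding beta-lactamase FRET substrate to PR-UAS-bla HEK293T cells that had been co-treated 16 hr with compound and 1 nM R5020 (final concentration) in 2% charcoal-stripped FBS.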
# [4] = qHTS assay to identify small molecule antagonists of the progesterone receptor (PR) signaling pathway - cell viability counter screen (AID 1346798); also: series mostly up to about 92 µM; nearly all actives have a fitted effect of over 50% in size
# In short: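 CellTiter-Glo luminescence; PR-UAS-bla HEK293T, 3,000 cells/well; compound + R5020, 16 hr, 37C/5% CO2; 30 min RT before read.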
# [5] = qHTS assay to identify small molecule agonists of the progesterone receptor (PR) signaling pathway - cell viability counter screen (AID 1346799; calls by dose curve; also: nearly all actives have a fitted effect of over 45% in size)
# In short: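 In parallel with the beta-lactamase readout, cytotoxicity toward PR-UAS-bla HEK293T cells was measured by CellTiter-Glo luminescence following 16 hr compound incubation in 2% charcoal-stripped FBS medium.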
# [6] = qHTS assay to identify small molecule antagonists of the TGF-beta/Smad signaling pathway - cell viability counter screen (AID 1346824); also: nearly all actives have a fitted effect of over 50% in size
# In short: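 Cytotoxicity counter-screen run in the same wells as the beta-lactamase Smad reporter read: CellTiter-Glo luminescence after 30 min at room temperature. HEK 293T SBE-bla cells had 5 hr compound exposure at 37 C with TGF-beta1 (0.25 ng/mL stock).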
# [7] = qHTS assay to identify small molecule agonists of the TGF-beta/Smad signaling pathway - cell viability counter screen (AID 1346829); also: top concentration of the series differs between compounds; nearly all actives have a fitted effect of over 45% in size
# In short: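 Compound-treated SBE-bla HEK 293T cells (5 hr, 37 C) were assessed for viability with CellTiter-Glo in parallel with the reporter read.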
# [8] = qHTS assay to identify small molecule agonists of the TGF-beta/Smad signaling pathway (AID 1346859; active = well fitted activation curve with a large enough effect in the signal ratio in the repeat runs, not every such curve was filed as active; the % refers to the signal ratio; also: series mostly up to about 77 µM)
# In short: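 After overnight seeding, SBE-bla HEK 293T cells are dosed with compounds in DMSO and kept 5 hr at 37 C, 5% CO2. LiveBLAzer-type FRET substrate is then applied for 2 hr at room temperature.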
# [9] = biological target: Thyrotropin-releasing hormone receptor (Homo sapiens) (UniProt P34981); test: qHTS assay to identify small molecule antagonists of the thyrotropin-releasing hormone receptor (TRHR) signaling pathway (AID 1346877; active = well fitted inhibition curve with a large enough effect in the repeat runs, not every such curve was filed as active; also: series mostly up to about 51 µM)
# In short: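 HEK293/TRHR cells, 18 h, 37 °C; Ca2+ dye 2 h; cpd 5 min RT; TRH 1 nM final; fluorescence read 3 min, 1 s intervals; 15 concs, triplicate.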
# [10] = biological target: Thyrotropin-releasing hormone receptor (Homo sapiens) (UniProt P34981); test: qHTS assay to identify small molecule agonists of the thyrotropin-releasing hormone receptor (TRHR) signaling pathway (AID 1346891; calls by dose curve;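 also: HEK293 cells expressing TRHR with calcium dye readout; series mostly up to about 58 µM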)
# In short: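 Compounds were tested as agonists at 15 concentrations, in triplicate, on TRHR-Hek293 cells; calcium-sensitive dye fluorescence was recorded for 3 min following addition.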
# [11] = Human pregnane X receptor (PXR) small molecule agonists, qHTS cell viability counter screen (AID 1346977); also: nearly all actives have a fitted effect of over 50% in size; also: potency is read from the fitted curve at half-maximal effect
# In short: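 Viability counter screen: CellTiter-Fluor signal in PXR-Luc HepG2 cells, 24hr compound exposure, 37C, 5% CO2.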
# [12] = Caspase-3/7 induction in HepG2 cells by small molecules, qHTS assay (AID 1346978); also: nearly all actives have a fitted effect of over 15% in size
# In short: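 Caspase-3/7 induction was measured by Caspase-Glo 3/7 luminescence (30 min, room temperature) after a 17 hr compound exposure of wild-type HepG2 cells seeded at 2,000 per well and pre-incubated 5 hr.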
# [13] = Caspase-3/7 induction in CHO-K1 cells by small molecules, qHTS cell viability counter screen (AID 1346979); also: nearly all actives have a fitted effect of over 35% in size
# In short: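 Viability readout by fluorescence (CellTiter-Fluor) on wild-type CHO-K1 cells exposed for 16hr at 37C and 5% CO2 to compounds delivered in DMSO; reagent incubated 1hr before reading.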
# [14] = Caspase-3/7 induction in CHO-K1 cells by small molecules, qHTS assay (AID 1346980); also: nearly all actives have a fitted effect of over 15% in size
# In short: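 Luminescent Caspase-Glo 3/7 read (30min, room temperature) quantified apoptosis induction. Cells were wild-type CHO-K1, treated with compound for 17hr at 37 C and 5% CO2.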
# [15] = Caspase-3/7 induction in HepG2 cells by small molecules, qHTS cell viability counter screen (AID 1346981); also: nearly all actives have a fitted effect of over 30% in size; also: potency is read from the fitted curve at half-maximal effect
# In short: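 Fluorescence read-out of live-cell protease activity (CellTiter-Fluor) after 1 hr with reagent. This was measured in the same wells as the caspase-3/7 luminescence, on HepG2 cells exposed to DMSO-dissolved compounds for 16 hr at 37 C.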
# [16] = biological target: Nuclear receptor subfamily 1 group I member 2 (Homo sapiens) (UniProt O75469); test: Human pregnane X receptor (PXR) small molecule agonists, qHTS assay (AID 1346982); also: nearly all actives have a fitted effect of over 35% in size
# In short: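 HepG2 PXR-Luc reporter line, 5% charcoal-stripped FBS; 5 hr pre-incubation, compound (DMSO) 24 hr at 37 C/5% CO2; ONE-Glo 30 min RT; luminescence read-out.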
# [17] = biological target: Nuclear receptor subfamily 1 group I member 2 (Rattus norvegicus) (UniProt Q9R1A7); test: Rat pregnane X receptor (rPXR) activation by small molecules, qHTS assay (AID 1346983); conditions: rPXR luciferase reporter cells, One-Glo luminescence, 24 h; max activation: stronger effect = higher value; also: nearly all actives have a fitted effect of over 20% in size
# In short: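 Luminescent readout (One-Glo luciferase, 30 min room temperature) followed 24 hr compound treatment at 37 C of rPXR cells plated 2,000 per well and preincubated 5hr; qHTS format with compounds delivered in DMSO.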
# [18] = biological target: Nuclear receptor subfamily 1 group I member 2 (Homo sapiens) (UniProt O75469); test: CYP3A4 induction through human pregnane X receptor (PXR) by small molecules, qHTS assay (AID 1346984); also: nearly all actives have a fitted effect of over 40% in size
# In short: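 HepG2-derived DPX-2 line carrying PXR plus a CYP3A4-promoter luciferase reporter; cells plated 5 hr, compound-exposed 24 hr at 37C. CYP3A4 activity probed with 3uM (final) Luciferin-IPA for 3hr, then luciferase read after One-Glo.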
# [19] = biological target: Nuclear receptor subfamily 1 group I member 2 (Homo sapiens) (UniProt O75469); test: Human pregnane X receptor (PXR) activation by small molecules, qHTS assay (AID 1346985); also: nearly all actives have a fitted effect of over 40% in size
# In short: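 DPX-2 cells (HepG2 co-transfected with a PXR response element and a CYP3A4-promoter luciferase construct) were seeded at 2,000 per well, rested 5 hr at 37C, then exposed to DMSO-dissolved compounds for 24 hr. Activation was read as luciferase luminescence.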
# [20] = biological target: Cytochrome P450 2D6 (Homo sapiens) (UniProt P10635); test: Cytochrome P450 Family 2 Subfamily D Member 6 (CYP2D6) small molecule antagonists: luciferase reporter qHTS assay (AID 1671196); also: nearly all actives have a fitted effect of over 50% in size; also: potency is read from the fitted curve at half-maximal effect
# In short: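 Luminogenic proluciferin substrate, CYP2D6 enzyme; 10 min RT preincubation with compound, NADPH regeneration system added, 1 h RT. Stop/detection reagent, 20 min RT, luminescence read (RLU). Signal proportional to CYP activity.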
# Chain of Cytochrome P450 2D6 (Homo sapiens) (P10635 whole entry, looked up): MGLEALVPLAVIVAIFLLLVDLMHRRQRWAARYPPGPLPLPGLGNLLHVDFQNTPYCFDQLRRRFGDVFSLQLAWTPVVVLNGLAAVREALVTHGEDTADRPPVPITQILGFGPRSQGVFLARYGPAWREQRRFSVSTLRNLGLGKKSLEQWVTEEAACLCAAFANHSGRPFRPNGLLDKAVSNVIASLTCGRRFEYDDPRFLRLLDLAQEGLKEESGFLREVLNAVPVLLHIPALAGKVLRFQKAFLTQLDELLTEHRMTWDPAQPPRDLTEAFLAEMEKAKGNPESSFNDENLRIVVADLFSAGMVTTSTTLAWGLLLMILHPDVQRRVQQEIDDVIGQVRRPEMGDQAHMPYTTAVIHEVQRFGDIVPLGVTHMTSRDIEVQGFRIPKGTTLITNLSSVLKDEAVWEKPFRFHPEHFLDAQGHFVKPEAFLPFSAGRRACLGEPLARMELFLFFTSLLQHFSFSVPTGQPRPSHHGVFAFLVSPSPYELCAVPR
# Chain of Nuclear receptor subfamily 1 group I member 2 (Homo sapiens) (O75469 whole entry, looked up): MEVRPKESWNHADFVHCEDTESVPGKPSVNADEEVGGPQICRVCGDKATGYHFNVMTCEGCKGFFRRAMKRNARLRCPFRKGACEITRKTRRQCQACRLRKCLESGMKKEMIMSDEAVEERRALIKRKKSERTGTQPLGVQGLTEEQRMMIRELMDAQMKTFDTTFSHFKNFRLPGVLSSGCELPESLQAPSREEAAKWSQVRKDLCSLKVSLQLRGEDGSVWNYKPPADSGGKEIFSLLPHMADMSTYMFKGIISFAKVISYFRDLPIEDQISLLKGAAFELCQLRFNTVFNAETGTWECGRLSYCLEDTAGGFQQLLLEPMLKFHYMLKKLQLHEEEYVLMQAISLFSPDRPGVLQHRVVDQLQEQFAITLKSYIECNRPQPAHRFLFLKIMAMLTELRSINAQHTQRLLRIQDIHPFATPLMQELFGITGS
# Chain of Progesterone receptor (Homo sapiens) (P06401 whole entry, looked up): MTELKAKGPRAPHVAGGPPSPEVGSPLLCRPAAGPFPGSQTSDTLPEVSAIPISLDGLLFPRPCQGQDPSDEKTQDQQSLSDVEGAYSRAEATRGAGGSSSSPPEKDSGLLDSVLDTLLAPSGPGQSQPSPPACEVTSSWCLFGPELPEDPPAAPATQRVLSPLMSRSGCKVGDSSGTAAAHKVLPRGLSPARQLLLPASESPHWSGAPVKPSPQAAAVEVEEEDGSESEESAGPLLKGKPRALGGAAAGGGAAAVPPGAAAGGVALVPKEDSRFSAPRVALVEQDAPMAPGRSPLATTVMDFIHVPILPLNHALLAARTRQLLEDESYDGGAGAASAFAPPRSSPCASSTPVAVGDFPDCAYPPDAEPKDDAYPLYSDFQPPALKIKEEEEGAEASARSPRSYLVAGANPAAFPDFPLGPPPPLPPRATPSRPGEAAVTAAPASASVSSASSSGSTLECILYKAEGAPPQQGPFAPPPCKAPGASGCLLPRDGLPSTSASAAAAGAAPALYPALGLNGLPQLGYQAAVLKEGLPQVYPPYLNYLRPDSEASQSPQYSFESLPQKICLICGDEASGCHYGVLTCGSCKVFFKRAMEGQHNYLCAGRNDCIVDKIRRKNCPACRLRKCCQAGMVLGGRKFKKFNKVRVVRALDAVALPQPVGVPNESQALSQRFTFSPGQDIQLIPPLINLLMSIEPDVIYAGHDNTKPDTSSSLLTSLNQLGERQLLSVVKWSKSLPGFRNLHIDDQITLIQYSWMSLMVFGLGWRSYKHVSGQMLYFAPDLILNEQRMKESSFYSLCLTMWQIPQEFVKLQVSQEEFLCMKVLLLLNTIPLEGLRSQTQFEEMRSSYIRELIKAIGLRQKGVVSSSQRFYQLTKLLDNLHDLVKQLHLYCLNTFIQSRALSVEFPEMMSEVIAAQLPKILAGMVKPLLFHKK
# Chain of Thyrotropin-releasing hormone receptor (Homo sapiens) (P34981 whole entry, looked up): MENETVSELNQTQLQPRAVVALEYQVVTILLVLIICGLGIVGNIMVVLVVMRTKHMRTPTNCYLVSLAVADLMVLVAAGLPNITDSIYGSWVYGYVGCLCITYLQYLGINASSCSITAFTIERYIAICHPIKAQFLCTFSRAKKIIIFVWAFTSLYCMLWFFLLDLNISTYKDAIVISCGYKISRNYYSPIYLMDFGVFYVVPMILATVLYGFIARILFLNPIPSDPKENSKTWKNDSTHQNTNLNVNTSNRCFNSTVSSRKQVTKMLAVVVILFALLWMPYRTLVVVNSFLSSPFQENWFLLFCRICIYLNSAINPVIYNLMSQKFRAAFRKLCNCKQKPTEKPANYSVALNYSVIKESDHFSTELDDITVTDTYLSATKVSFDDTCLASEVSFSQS
# Chain of Nuclear receptor subfamily 1 group I member 2 (Rattus norvegicus) (Q9R1A7 whole entry, looked up): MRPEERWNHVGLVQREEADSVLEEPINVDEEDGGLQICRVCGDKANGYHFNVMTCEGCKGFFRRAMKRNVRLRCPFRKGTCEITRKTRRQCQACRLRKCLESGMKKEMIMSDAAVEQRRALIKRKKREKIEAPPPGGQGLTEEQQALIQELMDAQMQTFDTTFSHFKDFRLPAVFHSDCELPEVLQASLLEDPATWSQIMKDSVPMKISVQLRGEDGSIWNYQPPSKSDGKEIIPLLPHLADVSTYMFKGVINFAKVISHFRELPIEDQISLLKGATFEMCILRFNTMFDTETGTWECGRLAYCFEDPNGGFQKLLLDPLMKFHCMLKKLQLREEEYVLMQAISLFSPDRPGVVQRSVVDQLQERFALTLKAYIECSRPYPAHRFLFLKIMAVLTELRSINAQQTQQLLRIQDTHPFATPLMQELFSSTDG
SMILES,Potency [1],Potency [2],Potency [3],Potency [4],Potency [5],outcome [6],outcome [7],outcome [8],outcome [9],Potency [10],Potency [11],Potency [12],Potency [13],outcome [14],Potency [15],Potency [16],max activation [17],Potency [18],Potency [19],Potency [20]
CCN(CC)CCNC(=O)COc1ccc(Cl)cc1,inactive,inactive,inactive,inactive,inactive,inactive,inactive,inactive,inactive,inactive,inactive,inactive,inactive,inactive,inactive,inactive,-3.06%,inactive,inactive,12.3 µM (active)
CCCCC1CCC(=O)O1 (centres undefined),inactive,inactive,inactive,inactive,inactive,inactive,inactive,inactive,inactive,inactive,inactive,inactive,,inactive,inactive,inactive,,,,inactive
O=C(CCCl)NCc1ccccc1,inactive,inactive,inactive,inactive,inactive,inactive,inactive,inactive,inactive,inactive,inactive,inactive,inactive,inactive,inactive,inactive,,,,inactive
CC1=NN(c2cc(Cl)c(S(=O)(=O)O)cc2Cl)C(=O)C1N=Nc1ccc(S(=O)(=O)O)cc1 (centres undefined),61.1 µM (active),inactive,inactive,inactive,inactive,inactive,inactive,inactive,inactive,inactive,54.5 µM (active),inactive,,inactive,48.6 µM (active),inactive,,,,inactive
Cc1cc(S(=O)(=O)O)c(N)cc1Cl,inactive,inactive,inactive,inactive,inactive,inactive,inactive,inactive,inactive,inactive,inactive,inactive,inactive,inactive,inactive,inactive,,,,
CCCCCCCCOC(=O)CCCCCCCCC(=O)OCCCCCCCC,inactive,inactive,inactive,inactive,inactive,inactive,inactive,inactive,inactive,inactive,inactive,inactive,inactive,inactive,inactive,inactive,,,,inactive
CCCCN1C[C@H](O)[C@@H](O)[C@H](O)[C@H]1CO,inactive,inactive,inactive,inactive,inactive,inactive,inactive,inactive,inactive,inactive,inactive,inactive,inactive,inactive,inactive,inactive,-1.78%,inactive,inactive,inactive
NC1=NCC2c3ccccc3Cc3ccccc3N12 (centres undefined),inactive,inactive,inactive,inactive,inactive,inactive,inactive,inactive,inactive,inactive,inactive,inactive,inactive,inactive,inactive,,0.173%,,,
C[C@@H](N)C(=O)O,inactive,inactive,inactive,inactive,inactive,inactive,inactive,inactive,,,inactive,inactive,inactive,inactive,inactive,inactive,-2.77%,inactive,inactive,inactive
COC(=O)N[C@H](C(=O)N[C@@H](Cc1ccccc1)[C@@H](O)CN(Cc1ccc(-c2ccccn2)cc1)NC(=O)[C@@H](NC(=O)OC)C(C)(C)C)C(C)(C)C,inactive,inactive,inactive,inactive,,inactive,inactive,inactive,inactive,inactive,inactive,inactive,inactive,inactive,inactive,,,,,inactive
C=CCCCCCCCCO,inactive,inactive,inactive,inactive,inactive,inactive,,inactive,inactive,inactive,inactive,inactive,inactive,inactive,inactive,inactive,,,,inactive
N#CSCC(=O)O,inactive,inactive,inactive,inactive,inactive,inactive,,inactive,,,inactive,inactive,inactive,inactive,inactive,inactive,,,,inactive
CCCc1c2oc(C(=O)O)cc(=O)c2cc2c(=O)cc(C(=O)O)n(CC)c12,inactive,inactive,inactive,inactive,inactive,inactive,inactive,inactive,,,,inactive,inactive,inactive,inactive,inactive,,,,inactive
CCNCCO,inactive,inactive,inactive,inactive,inactive,inactive,,inactive,inactive,inactive,inactive,inactive,,inactive,inactive,inactive,,,,inactive
Cc1nnc(SCC2=C(C(=O)O)N3C(=O)[C@@H](NC(=O)Cn4cnnn4)[C@H]3SC2)s1,inactive,inactive,inactive,inactive,inactive,,inactive,inactive,inactive,inactive,inactive,inactive,inactive,inactive,inactive,inactive,-4.1%,inactive,inactive,inactive
